Bioassay records deposited in PubChem BioAssay by National Center for Advancing Translational Sciences (NCATS).
In the library only some 2.4% were active in any assay of this set; here they are far more common.
D2 PAM-1 = positive allosteric modulators of human D2 dopamine receptor; HEK293 T-REx D2, calcium flux, EC20 dopamine potentiation; potentiation, % at 10 µM; 340,000 tested, 0.34% active; AID 485347;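 active = potentiation over 3 SD above the plate norm, cut at about 30% in these data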; also: 0% is about no effect
Target sequence (P14416 whole entry, looked up): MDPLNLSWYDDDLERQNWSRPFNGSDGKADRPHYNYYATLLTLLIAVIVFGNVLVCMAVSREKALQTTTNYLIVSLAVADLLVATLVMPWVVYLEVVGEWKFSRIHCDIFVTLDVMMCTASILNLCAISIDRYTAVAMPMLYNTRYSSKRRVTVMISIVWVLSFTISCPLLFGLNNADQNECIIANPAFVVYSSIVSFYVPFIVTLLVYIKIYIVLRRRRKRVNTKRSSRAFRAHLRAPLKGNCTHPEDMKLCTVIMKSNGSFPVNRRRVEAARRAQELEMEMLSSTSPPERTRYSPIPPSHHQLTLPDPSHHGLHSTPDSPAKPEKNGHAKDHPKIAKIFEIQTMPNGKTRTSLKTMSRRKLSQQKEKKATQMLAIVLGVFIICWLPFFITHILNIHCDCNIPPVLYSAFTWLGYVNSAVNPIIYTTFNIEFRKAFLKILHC
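Potentiation of an EC20 dopamine calcium response measured kinetically over 180 s, after a preceding 180 s compound-only read flagging agonists. Cells: inducible Hek293 Trex D2 line, 4000/well, cultured overnight at 30 C before dye loading.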
D2 antagonist = antagonists of human D2 dopamine receptor; inhibition, % at 10 µM; HEK293 TREx D2 cells, calcium flux, dopamine EC80; 340,000 tested, 2% active; P14416; in the data active = inhibition above about 30%; inactive = below that, where a call was filed; also: 0% is about no effect
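Compounds are added to dye-loaded, induced HEK293 T-REx cells coupled to calcium release via D2; after a 3 min kinetic read an EC80 dopamine stimulus is given and fluorescence is recorded for 3 more min.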
D2 ag-1 = activates the human D2 dopamine receptor; DiscoveRx PathHunter D2 beta-arrestin, luminescence, 90 min; 100% = 57 uM dopamine signal; 360,000 tested, 0.084% active; activation, % (concentration not given with the values); P14416; AID 624465; in the data active = activation above about 40%
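Agonist mode: compounds alone added to overnight-plated D2 PathHunter cells for 90 min at 37 C, with 57 uM final dopamine (EC100) defining full response. Beta-arrestin recruitment detected by chemiluminescent reagent, read after 1 h at ambient temperature.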
D2 PAM-2 = potentiates the human D2 dopamine receptor allosterically. P14416. DiscoveRx D2 beta-arrestin cells, luminescence, 90 min; 100% = 57 uM dopamine signal. potentiation, % (test concentration not listed). 360,000 tested, 0.23% active. AID 624464; in the data active = potentiation above about 50%
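PathHunter D2 cells, attached overnight at 37 deg C, received compound in DMSO plus dopamine at EC20 (50 nM final) for 90 min at 37 deg C. Beta-arrestin recruitment was read as luminescence after 1 h with detection reagent at ambient temperature.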
D2 ag-2 = agonists of human D2 dopamine receptor; P14416; HEK293 T-REx D2 cells, calcium flux agonist mode; activation, % at 2 µM; 340,000 tested, 0.53% active;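 active = activation over 3 SD above normal in the single-dose calcium agonist read, cut at about 30% in these data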; also: 0% is about no effect
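Agonism scored from kinetic calcium signal (1 read/sec, 180 s) following compound pin transfer, after a 10 s baseline. Cells: HEK293 Trex line expressing inducible D2 receptor coupled to calcium, dye-loaded after overnight culture at 30 C.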
* marks the source's active call; other numbers are inactive results; u = inconclusive; x = not tested or not shown; ! = not confirmed by another sample.

SMILES	D2 PAM-1	D2 antagonist	D2 ag-1	D2 PAM-2	D2 ag-2
Cc1cc(C)c(Cn2c(=O)n(CCCC(=O)NCc3ccc4c(c3)OCO4)c(=O)c3sccc32)c(C)c1	-1.3	x	x	x	x
Cc1cc(NC(=O)COc2coc(CN3CCN(c4ccc(F)cc4)CC3)cc2=O)no1	1.7	-5.6	-1.2	-6.6	-0.9
COc1cccc(-c2cc(C(F)(F)F)nc(-n3nc(C)c(Br)c3C)n2)c1	-8.2	x	x	x	1.5
CCC(=O)N1c2ccccc2CC1C(=O)NCCc1ccccc1OC (centres undefined)	7.5	x	x	x	0.2
O=C(CN1CCN(c2ccccc2O)CC1)Nc1ccc2c(c1)CCC2	-23.2	66.8*	-0.1	-16.1	-0.8
COc1cccc(C(=O)NC2CC3CCC(C2)N3Cc2ccccc2)c1 (centres undefined)	-14.4	95.5*	0.5	-5.9	0.6
CCOC(=O)c1[nH]c(C)c(CCC(=O)N2CCN(c3ccc(OC)cc3)CC2)c1C	-6.1	x	x	x	-0.2
COc1cc(/C=C2/C(=N)N3C(SC)=NSC3=NC2=O)ccc1OC(=O)c1ccco1	-9.8	-5.3	-7.2	-8.1	0.3
CCOc1cc2sc(N3CCC(C(=O)Nc4ccccc4Cl)CC3)nc2cc1Br	1.7	x	x	x	0.2
Cc1cccc(C)c1NC(=O)CNC(=O)CN1C(=O)NC2(CCc3ccccc32)C1=O (centres undefined)	3.7	33.2*	11.5	-2.2	0.5
CCC(=O)N1CCc2cc(Br)cc(S(=O)(=O)CCC(=O)N(CC)Cc3ccccc3)c21	8.7	x	x	x	-0.2
O=C(c1cccs1)N1CCN=C1SCc1ccc(Cl)cc1	-4.5	27.3	-1.7	-4.4	2.7
COc1ccccc1-c1noc(-c2ccc(NCc3cccnc3)c([N+](=O)[O-])c2)n1	-0.8	x	x	x	-0.6
Cc1cc(NC(=O)c2ccccc2Cl)no1	25.6	13.1	-3.8	1.8	-0.3
O=C(COC(=O)/C=C/c1ccc(S(=O)(=O)N2CCOCC2)cc1)NCc1ccc(Cl)cc1	-15.3	46.5*	-5.2	-14.3	0.5
CN1CCC/C1=C/C=C1\SC(=S)NC1=O	6.1	8.0	-5.9	-31.3	50.3*
O=C(CSc1nc2ccccc2[nH]1)Nc1c(F)c(F)c(F)c(F)c1F	43.0*	-7.2	5.7	0.0	0.1
Cc1nc(Cl)sc1C(=O)Nc1ccccc1	-2.2	-1.3	-9.2	4.8	0.0
CCN1C[C@@H]2[C@@H]3C(=O)N(C)C(=O)[C@@H]3[C@](CC)(C(=O)OC)N2C1=NCc1ccccc1	x	x	-1.9	x	x
COc1ccc(C2=Nn3c(nnc3-c3ccccc3OC)SC2)cc1OC	36.9*	-3.5	1.2	3.9	0.1
COc1ccc(NS(=O)(=O)c2cc3c(cc2C)NC(=O)CO3)c(OC)c1	-8.1	-11.0	2.6	12.6	38.0*!
O=C(C1CC1)N1CCN=C1SCc1ccccc1Cl	4.4	35.4*	-2.8	-10.9	-1.0
COc1ccc(C(=O)NNC2=Nc3cccc4cccc2c34)cc1	-27.0	62.6*	0.1	-27.1	1.9
CCCCN(C)C(=O)c1ccc(S(=O)(=O)N2CCOCC2)cc1	2.9	32.6*	-1.8	0.2	-0.2
CC(NC(=O)CSc1nnc(-c2cccc(S(=O)(=O)N3CCCCC3)c2)o1)C12CC3CC(CC(C3)C1)C2 (centres undefined)	11.6	x	1.0	58.4*	x
SMILES	D2 PAM-1	D2 antagonist	D2 ag-1	D2 PAM-2	D2 ag-2
C=CCNCCOc1ccccc1-c1ccccc1	-28.1	86.9*	-1.1	-38.8	8.0
O=C(N/C=C/n1cnc2cc(C(F)(F)F)ccc21)c1ccc(F)cc1	x	x	-1.0	-7.0	x
CCN(CC(=O)Nc1c(F)cccc1F)C(=O)c1ccc(N2CCCC2)c([N+](=O)[O-])c1	7.7	31.1*	-9.0	-25.0	0.3
COc1cccc(CSc2nc3n(n2)C(c2cccc(F)c2)C(C(=O)Nc2ccccc2C)=C(C)N3)c1 (centres undefined)	-5.2	x	x	x	0.8
N#Cc1ccccc1COC(=O)c1ccc2c(c1)OCCO2	-4.1	30.7*	4.1	-20.8	0.5
Cc1ccc(CCNS(=O)(=O)c2cc(-c3cc(C)no3)ccc2C)cc1	4.3	x	x	x	0.4
COc1ccc(C(=O)NC(=S)Nc2ccc(N3CCCC3)cc2)cc1	x	x	6.4	-1.8	x
COc1ccc(NC(=O)c2cc(S(=O)(=O)N3CCCC3)cn2C)cc1Cl	1.4	38.0*	1.2	-1.7	-0.3
COc1ccc(C(=O)/C=C/Nc2ccc([N+](=O)[O-])cc2C)cc1OC	0.4	40.0*	-2.4	-10.5	0.5
CC(=O)c1ccc(N2CCN(S(=O)(=O)c3cc(-c4onc(C)c4C)ccc3C)CC2)cc1	x	x	x	x	0.4
CN1C(=O)C(N=Nc2ccccc2C(=O)O)N(C)C1=S (centres undefined)	3.4	40.1*	-3.1	-8.0	8.5
CCCN1C(=O)/C(=C/c2ccc(N3CCCC3)c(C)c2)NC1=S	x	x	-2.8	-8.9	x
Cc1cc2nnc(SCC(=O)N3C(C)CCCC3C)n2c(N)n1 (centres undefined)	36.5*	30.4*	-2.4	-0.7	0.9
COc1ccc(-c2cn3cccnc3n2)cc1NC(=O)c1cc(C)cc(C)c1	-8.0	x	x	x	0.3
COC(=O)[C@H](CC(C)C)NS(=O)(=O)c1ccccc1	3.4	17.2	-1.7	-8.7	-2.1
CC(Sc1nnnn1C1CC1)C(=O)N1CC(=O)Nc2ccccc21 (centres undefined)	-0.8	47.0*	2.8	28.2	-0.2
CCc1cccc(NC(=O)CCS(=O)(=O)c2ccc(C)cc2)c1	-8.4	x	x	x	x
CCCOc1ccc(N)cc1N	13.3	-12.7	14.7	65.8*	1.4
CCCSc1nc(=S)n(Cc2ccccc2)c(C)c1C(C)=O	-7.6	43.1*	6.1	-3.7	-0.8
COc1cc2c(cc1OC)C(c1cc3ccc(C)cc3[nH]c1=O)N(C(=O)c1ccco1)CC2 (centres undefined)	8.9	11.2	-1.0	-4.6	3.2
O=C(N/N=C/c1cc(Cl)ccc1O)c1ccc(Br)cc1	-26.2	34.1*	0.9	-19.9	0.7
CCN1C(=O)/C(=C/c2ccc(N3CCCC3)cc2)NC1=S	-16.7	7.8	0.8	-10.8	59.4*
Cc1sc2nc(CSc3ccccc3)nc(NCCN(C)C)c2c1C	-22.5	-4.9	-0.8	-38.5	-0.4
CCOC(=O)c1ccc(NC(=O)CN2c3ccccc3S(=O)(=O)c3ccccc32)cc1	23.8	x	x	x	0.8
COc1ccc(NC(=O)c2ccccc2N(Cc2ccccc2)S(C)(=O)=O)cc1	-8.3	-0.2	-3.7	-10.8	3.0
COc1cccc(C(=O)NN2c3ccccc3CCc3ccccc32)c1	1.9	50.7*	3.6	3.6	-3.7
O=C1C(=O)c2cccnc2-c2ncccc21	x	x	56.1*	u	x
Cc1ccc(CNC(=O)c2cc(NS(=O)(=O)c3ccc(C)cc3)ccn2)cc1	2.7	x	x	x	-0.5
